Here are results for 53 compounds from PubChem BioAssay (EPA / NIEHS).

Results filed as inconclusive are left out. Active and inactive are the calls of the source. Rule for the calls: active = hit-call score of the fitted dose curve at least 0.9, where 1 is the maximum; inconclusive = response in the unintended direction; inactive = score below 0.9.

The target in assay [1] is chimpanzee Androgen Receptor (AR), AR (gene 747460) (UniProt O97775). In words: NVS_NR_cAR: NovaScreen (NVS) Nuclear Receptor Binding Assay for chimpanzee Androgen Receptor (AR) (AID 2283346).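 Note: radioligand displacement from AR measured by scintillation counting in a cell-free assay; a loss of bound radioligand signal versus DMSO counts as binding.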 Put shortly: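 Cell-free competition binding with insect-cell (Sf9/Sf21) extracted chimpanzee AR; scintillation signal from lysate at 72 h. Screened in duplicate at 25 uM, then concentration-response for actives; fitting relative to DMSO.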

The target in assay [2] is Estrogen receptor beta (Homo sapiens) (UniProt Q92731). In words: OT_ER_ERbERb_0480: Odyssey Thera (OT) 8-hour HEK293T Protein-Complementation Assay for Estrogen Receptor-beta/-beta Homodimer (AID 2283357).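 Note: active means signal gain over DMSO baseline.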 The procedure, abridged: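 Cells (HEK293T, stable ER-beta LBD PCA pair) are treated 8 hours, fixed and Draq5-stained; signal is fluorescence intensity increase relative to vehicle, fitted in the gain direction.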

The target in assay [3] is Estrogen receptor (Homo sapiens) (UniProt P03372). In words: OT_ER_ERaERa_1440: Odyssey Thera (OT) 24-hour HEK293T Protein-Complementation Assay for Estrogen Receptor-alpha/-alpha Homodimer (AID 2283349).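 Note: hits raise fluorescence above DMSO for agonists and antagonists alike.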 Put shortly:
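Protein-fragment complementation between two human ERα ligand-binding domains (aa 310-547) in stably transfected HEK293T cells was monitored after 24 h treatment, using fluorescence intensity relative to vehicle controls.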

Assay [4] has the same target. Put plainly: OT_ER_ERaERa_0480: Odyssey Thera (OT) 8-hour HEK293T Protein-Complementation Assay for Estrogen Receptor-alpha/-alpha Homodimer (AID 2283351).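 Note: rise in fluorescence from reassembled reporter fragments on ERα LBD homodimer in nucleus or whole cell.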 The procedure, abridged: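 The readout is complementation of fragments fused to the human ER alpha ligand-binding domain (aa 310-547), stably expressed in HEK293T cells. After 8 h of exposure, the increase in nuclear/cytoplasmic fluorescence was measured by laser scanning cytometry and fitted relative to DMSO.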

Assay [5] has as its target Estrogen receptor (Homo sapiens) + Estrogen receptor beta (Homo sapiens) (UniProt P03372+Q92731). In words: OT_ER_ERaERb_1440: Odyssey Thera (OT) 24-hour HEK293T Protein-Complementation Assay for Estrogen Receptor-alpha/-beta Homodimer (AID 2283356).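 Note: heteromer of ER alpha and ER beta binding domains; hits raise reporter fluorescence and both agonists and antagonists give an increase.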 Put shortly:
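24 h exposure; HEK293T PCA cells with ERα/ERβ LBD fragments; signal rise in nuclear or whole-cell fluorescence over vehicle.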

Assay [6] deals with Androgen Receptor/SRC-1 Co-activator, AR (gene 367) (UniProt P10275). In words: OT_AR_ARSRC1_0960: Odyssey Thera (OT) 16-hour HEK293T Protein-Complementation Assay for Androgen Receptor/SRC-1 Co-activator (AID 2283353).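 Note: actives raise the signal above DMSO so potency reflects increased AR and SRC-1 complex.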 Put shortly:
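HEK293T cells stably expressing AR and SRC-1 fused to Venus YFP fragments, imaged 16 h after dosing. Nuclear/cytoplasmic fluorescence ratio at 488 nm from at least 400 cells per image; gain of signal relative to DMSO.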

For assay [7] the target is unchanged. In words: OT_AR_ARSRC1_0480: Odyssey Thera (OT) 8-hour HEK293T Protein-Complementation Assay for Androgen Receptor/SRC-1 Co-activator (AID 2283354).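 Note: hits raise the complementation signal above DMSO so AC50 marks enhancers.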 The procedure, abridged: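 Measures AR/SRC-1 binding by Venus YFP fragment complementation in HEK293T stable lines at 8 h post-dose. Imaging quantifies the 488nm nucleus/cytoplasm ratio in ≥400 cells; DMSO defines baseline.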

The target in assay [8] is human Thyroid Receptor Alpha (TRa), THRA (gene 7067) (UniProt P10827). In words: NVS_NR_hTRa_Antagonist: NovaScreen (NVS) Nuclear Receptor Binding Assay for human Thyroid Receptor Alpha Antagonism (TRa) (AID 2283362). Put shortly:
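In this biochemical format, receptor protein is dosed with chemical and read after 1 hour via AlphaLISA. Decreases from the DMSO baseline indicate antagonist activity; screening used 25 uM in duplicate before concentration-response confirmation.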

Assay [9] deals with bovine Estrogen Receptor (ER), ESR1 (gene 407238) (UniProt P49884). In words: NVS_NR_bER: NovaScreen (NVS) Nuclear Receptor Binding Assay for bovine Estrogen Receptor (ER) (AID 2283345).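 Note: actives lower the bound radioligand count which means they displace the ER ligand.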 The procedure, abridged: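 Cell-free radioligand binding with receptor from bovine uterine membranes, read by scintillation counting 18 h after dosing. Loss of specific binding was scored against DMSO; primary screen at 25 uM in duplicate, actives then run as concentration series.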

The target of assay [10] is rat Mineralocorticoid Receptor (MR), Nr3c2 (gene 25672) (UniProt P22199). Put plainly: NVS_NR_rMR: NovaScreen (NVS) Nuclear Receptor Binding Assay for rat Mineralocorticoid Receptor (MR) (AID 2283355). Put shortly: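 Adrenalectomized rat brain supernatant was dosed with test chemical, then radioligand binding was measured by scintillation counting at 24 h. Initial testing ran in duplicate at 25 uM, followed by concentration series for actives.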

The target in assay [11] is Estrogen receptor (Homo sapiens) (UniProt P03372). In words: NVS_NR_hER: NovaScreen (NVS) Nuclear Receptor Binding Assay for human Estrogen Receptor (ER) (AID 2283348). Put shortly: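 Scintillation signal from bound radioligand was measured 18 hours after chemical addition to cell-free MCF7 protein extracts, with DMSO as baseline. Activity was scored as signal loss; compounds ran first at 25 uM in duplicate.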

Assay [12] deals with human Peroxisome Proliferator-activated Receptor alpha (PPARa), PPARA (gene 5465) (UniProt Q07869). Put plainly: NVS_NR_hPPARa: NovaScreen (NVS) Nuclear Receptor Binding Assay for human Peroxisome Proliferator-activated Receptor alpha (PPARa) (AID 2283359).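 Note: activity means loss of TR-FRET signal versus DMSO baseline.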 The procedure, abridged:
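Chemicals were first screened in duplicate at 25 uM, and active ones were retested across concentration series. Binding was monitored by TR-FRET one hour after dosing, with decreased signal against DMSO counted as activity.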

Chain of human Peroxisome Proliferator-activated Receptor alpha (PPARa), PPARA (gene 5465) (Q07869 whole entry, looked up): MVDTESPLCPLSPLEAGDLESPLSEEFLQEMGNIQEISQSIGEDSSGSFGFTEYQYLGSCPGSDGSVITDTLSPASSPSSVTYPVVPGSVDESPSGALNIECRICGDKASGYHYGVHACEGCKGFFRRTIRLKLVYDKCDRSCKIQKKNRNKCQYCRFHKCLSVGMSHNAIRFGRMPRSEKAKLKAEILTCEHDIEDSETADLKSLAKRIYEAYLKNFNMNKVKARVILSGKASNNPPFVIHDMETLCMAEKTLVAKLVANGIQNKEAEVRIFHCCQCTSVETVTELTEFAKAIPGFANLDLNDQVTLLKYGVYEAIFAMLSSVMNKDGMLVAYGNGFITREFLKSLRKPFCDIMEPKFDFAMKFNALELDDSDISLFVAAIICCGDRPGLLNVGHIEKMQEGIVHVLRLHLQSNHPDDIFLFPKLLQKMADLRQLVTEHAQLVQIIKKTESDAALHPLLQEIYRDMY
Chain of Estrogen receptor (Homo sapiens) (P03372 whole entry, looked up, the tested form may be a part): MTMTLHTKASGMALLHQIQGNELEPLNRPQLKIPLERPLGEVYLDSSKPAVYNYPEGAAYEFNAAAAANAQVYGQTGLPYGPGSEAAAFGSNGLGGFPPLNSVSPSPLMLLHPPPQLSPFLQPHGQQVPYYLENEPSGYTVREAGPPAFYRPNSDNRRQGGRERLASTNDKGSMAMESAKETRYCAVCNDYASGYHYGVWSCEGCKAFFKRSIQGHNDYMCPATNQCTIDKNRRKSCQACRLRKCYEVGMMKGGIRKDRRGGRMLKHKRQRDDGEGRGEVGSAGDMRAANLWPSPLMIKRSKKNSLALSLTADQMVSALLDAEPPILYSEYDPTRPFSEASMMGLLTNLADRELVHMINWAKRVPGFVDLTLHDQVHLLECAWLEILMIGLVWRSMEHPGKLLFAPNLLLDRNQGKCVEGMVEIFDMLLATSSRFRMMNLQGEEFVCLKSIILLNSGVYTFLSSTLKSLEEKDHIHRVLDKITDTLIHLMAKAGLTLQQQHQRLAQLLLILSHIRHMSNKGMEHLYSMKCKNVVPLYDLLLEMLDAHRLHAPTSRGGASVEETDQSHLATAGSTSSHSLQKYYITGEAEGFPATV
Chain of Estrogen receptor (Homo sapiens) + Estrogen receptor beta (Homo sapiens) (P03372 whole entry, looked up, the tested form may be a part): as above
Chain of Estrogen receptor (Homo sapiens) + Estrogen receptor beta (Homo sapiens) (Q92731 whole entry, looked up, the tested form may be a part): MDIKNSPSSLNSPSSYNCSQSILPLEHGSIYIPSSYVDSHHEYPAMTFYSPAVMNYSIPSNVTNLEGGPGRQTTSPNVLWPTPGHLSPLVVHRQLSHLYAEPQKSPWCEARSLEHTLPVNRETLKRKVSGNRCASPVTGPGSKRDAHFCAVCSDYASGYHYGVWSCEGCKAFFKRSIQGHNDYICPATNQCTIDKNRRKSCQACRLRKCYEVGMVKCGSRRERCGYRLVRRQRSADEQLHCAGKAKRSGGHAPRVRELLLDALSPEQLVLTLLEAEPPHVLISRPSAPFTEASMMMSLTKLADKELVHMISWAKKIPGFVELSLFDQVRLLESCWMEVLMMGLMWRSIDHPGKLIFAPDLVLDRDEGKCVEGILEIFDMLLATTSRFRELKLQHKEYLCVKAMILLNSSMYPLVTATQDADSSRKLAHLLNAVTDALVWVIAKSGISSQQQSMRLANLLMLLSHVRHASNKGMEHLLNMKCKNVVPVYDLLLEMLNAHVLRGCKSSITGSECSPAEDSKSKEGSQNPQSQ
Chain of Androgen Receptor/SRC-1 Co-activator, AR (gene 367) (P10275 whole entry, looked up, the tested form may be a part): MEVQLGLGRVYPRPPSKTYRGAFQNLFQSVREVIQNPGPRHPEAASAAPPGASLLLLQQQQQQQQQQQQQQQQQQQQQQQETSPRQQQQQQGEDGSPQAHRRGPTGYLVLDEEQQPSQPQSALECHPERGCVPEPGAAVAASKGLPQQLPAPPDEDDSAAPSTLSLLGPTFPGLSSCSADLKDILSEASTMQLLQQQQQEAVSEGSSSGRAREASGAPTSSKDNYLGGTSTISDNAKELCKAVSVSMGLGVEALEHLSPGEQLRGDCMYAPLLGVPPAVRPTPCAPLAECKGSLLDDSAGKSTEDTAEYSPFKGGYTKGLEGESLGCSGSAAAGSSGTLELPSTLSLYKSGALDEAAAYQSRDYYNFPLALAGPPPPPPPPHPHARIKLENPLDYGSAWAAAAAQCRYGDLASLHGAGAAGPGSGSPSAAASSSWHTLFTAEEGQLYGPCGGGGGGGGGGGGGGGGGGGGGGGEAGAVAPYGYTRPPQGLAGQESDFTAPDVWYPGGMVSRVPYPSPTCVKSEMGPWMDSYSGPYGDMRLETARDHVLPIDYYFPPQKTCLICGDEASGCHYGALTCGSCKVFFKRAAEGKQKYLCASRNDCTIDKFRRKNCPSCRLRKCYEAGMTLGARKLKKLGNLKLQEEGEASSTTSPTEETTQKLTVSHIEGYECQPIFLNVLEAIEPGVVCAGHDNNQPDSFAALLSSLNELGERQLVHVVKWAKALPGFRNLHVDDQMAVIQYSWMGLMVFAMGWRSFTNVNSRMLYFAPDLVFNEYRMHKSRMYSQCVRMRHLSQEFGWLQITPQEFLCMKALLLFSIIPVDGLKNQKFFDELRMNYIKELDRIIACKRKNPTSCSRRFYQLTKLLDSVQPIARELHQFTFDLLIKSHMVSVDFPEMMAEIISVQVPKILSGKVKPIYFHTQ
Chain of Estrogen receptor beta (Homo sapiens) (Q92731 whole entry, looked up, the tested form may be a part): as the sequence (Q92731 whole entry, looked up, the tested form may be a part) above
Chain of chimpanzee Androgen Receptor (AR), AR (gene 747460) (O97775 whole entry, looked up): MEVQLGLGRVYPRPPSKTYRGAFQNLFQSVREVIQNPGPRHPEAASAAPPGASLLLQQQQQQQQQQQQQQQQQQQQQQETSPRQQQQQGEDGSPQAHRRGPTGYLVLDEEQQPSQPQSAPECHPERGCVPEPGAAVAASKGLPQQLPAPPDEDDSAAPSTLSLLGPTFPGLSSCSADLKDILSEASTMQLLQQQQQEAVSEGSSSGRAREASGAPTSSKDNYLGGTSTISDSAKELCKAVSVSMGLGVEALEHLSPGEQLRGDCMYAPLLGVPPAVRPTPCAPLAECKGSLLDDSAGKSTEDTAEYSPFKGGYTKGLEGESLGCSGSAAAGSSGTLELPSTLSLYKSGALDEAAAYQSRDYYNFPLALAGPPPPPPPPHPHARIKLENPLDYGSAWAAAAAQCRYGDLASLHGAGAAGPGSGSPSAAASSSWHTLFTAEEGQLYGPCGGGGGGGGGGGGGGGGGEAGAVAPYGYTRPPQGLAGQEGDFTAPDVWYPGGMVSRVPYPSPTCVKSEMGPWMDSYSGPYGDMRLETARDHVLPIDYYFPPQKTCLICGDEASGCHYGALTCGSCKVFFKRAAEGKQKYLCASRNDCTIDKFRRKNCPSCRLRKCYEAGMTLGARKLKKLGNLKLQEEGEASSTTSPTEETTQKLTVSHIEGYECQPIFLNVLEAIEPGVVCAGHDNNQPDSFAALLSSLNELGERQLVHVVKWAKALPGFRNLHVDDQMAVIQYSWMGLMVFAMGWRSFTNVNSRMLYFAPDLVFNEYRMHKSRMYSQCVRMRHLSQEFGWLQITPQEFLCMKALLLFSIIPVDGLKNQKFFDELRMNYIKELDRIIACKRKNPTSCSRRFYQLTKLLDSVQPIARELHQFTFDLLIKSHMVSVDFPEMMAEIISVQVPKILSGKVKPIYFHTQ
Chain of human Thyroid Receptor Alpha (TRa), THRA (gene 7067) (P10827 whole entry, looked up): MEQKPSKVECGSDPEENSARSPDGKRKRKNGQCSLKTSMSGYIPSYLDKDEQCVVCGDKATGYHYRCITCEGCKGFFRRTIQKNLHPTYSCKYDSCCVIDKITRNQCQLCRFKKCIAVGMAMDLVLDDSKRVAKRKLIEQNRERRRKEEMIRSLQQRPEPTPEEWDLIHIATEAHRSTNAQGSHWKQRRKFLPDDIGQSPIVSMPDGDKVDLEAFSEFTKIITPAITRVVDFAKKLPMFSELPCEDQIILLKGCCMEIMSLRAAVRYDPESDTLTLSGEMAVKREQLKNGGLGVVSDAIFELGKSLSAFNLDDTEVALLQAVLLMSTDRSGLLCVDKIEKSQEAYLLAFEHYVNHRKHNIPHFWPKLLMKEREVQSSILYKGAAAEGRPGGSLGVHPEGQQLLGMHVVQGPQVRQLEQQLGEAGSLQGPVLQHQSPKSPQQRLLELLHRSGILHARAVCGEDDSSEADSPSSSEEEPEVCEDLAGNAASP
Chain of bovine Estrogen Receptor (ER), ESR1 (gene 407238) (P49884 whole entry, looked up): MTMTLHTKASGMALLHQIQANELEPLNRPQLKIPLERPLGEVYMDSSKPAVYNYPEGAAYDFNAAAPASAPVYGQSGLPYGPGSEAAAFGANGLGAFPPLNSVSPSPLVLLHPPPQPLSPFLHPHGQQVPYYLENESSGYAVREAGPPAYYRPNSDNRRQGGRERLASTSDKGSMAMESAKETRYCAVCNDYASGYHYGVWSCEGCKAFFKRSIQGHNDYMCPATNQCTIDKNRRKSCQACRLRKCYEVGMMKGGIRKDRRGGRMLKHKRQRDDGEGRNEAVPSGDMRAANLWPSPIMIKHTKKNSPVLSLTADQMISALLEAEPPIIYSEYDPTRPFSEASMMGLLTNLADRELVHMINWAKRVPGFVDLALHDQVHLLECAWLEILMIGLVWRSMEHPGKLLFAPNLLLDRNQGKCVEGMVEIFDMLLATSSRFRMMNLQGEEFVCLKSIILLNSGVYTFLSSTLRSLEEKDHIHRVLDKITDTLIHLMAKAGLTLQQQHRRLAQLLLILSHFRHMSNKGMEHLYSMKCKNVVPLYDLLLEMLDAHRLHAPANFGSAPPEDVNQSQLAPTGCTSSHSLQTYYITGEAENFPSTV

As to `Cc1ccc(C(C)C)cc1O`, the figures for the AC50 in [1] and in assay [2] were 10.6 µM (active) and 63.6 µM (active), respectively.
On to `OCCN1CCNCC1`, for which the outcome in [3], in [4], in [5] and in assay [2] was inactive.
As to `CC(C)C[C@H]1C(=O)N2CCC[C@H]2[C@]2(O)O[C@](NC(=O)[C@@H]3C=C4c5cccc6[nH]c(Br)c(c56)C[C@H]4N(C)C3)(C(C)C)C(=O)N12`, the AC50 in [1] is 1.05 µM (active).
Consider `OCCOCCOCCOCCO`, for which the compound was classed as inactive in assay [1], in assay [3], in assay [5] and in assay [2].
In the case of `CCCCCCCCCCCCCCCC(=O)OC[C@H](O)[C@H]1OC(=O)C(O)=C1O`, the compound was classed as inactive in [1], in assay [3], in assay [6], in [7] and in assay [8].
With `O=c1[nH]nnc2ccccc12`, in assay [1], the compound was called inactive.
`CC(=O)C=CC1=C(C)CCCC1(C)C`: the result in assay [3] and in assay [4] was inactive.
As to `CCCCCCCCCC=O`, the compound was called inactive in assay [9], in assay [3], in assay [4] and in assay [5].
Take `CCC/C=C/C=O`: the call in assay [3], in assay [4], in assay [6], in assay [7], in assay [5] and in [2] was inactive.
Take `O=C1OC2(c3cc(Br)c(O)c(Br)c3Oc3c2cc(Br)c(O)c3Br)c2c(Cl)c(Cl)c(Cl)c(Cl)c21`: in [1], the call was inactive.
Consider `CC(=O)O[C@]1(C(C)=O)CC[C@H]2[C@@H]3C[C@H](C)C4=CC(=O)CC[C@]4(C)[C@H]3CC[C@@]21C`, for which the AC50 in assay [1] was 0.422 µM (active); in assay [10] it was 0.569 µM (active).
Turning to `CN(C)CCCN`, the compound was classed as inactive in assay [3] and in assay [4].
Consider `NCCCN1CCOCC1`, for which the compound was classed as inactive in assay [3], in assay [4], in assay [6], in assay [7], in [5] and in [2].
With `C=C(C)C(=O)O`, the compound was called inactive in [3], in assay [4] and in assay [5].
With `CC(C)c1cccc(O)c1`, the call in assay [9], in assay [11], in assay [3], in assay [4] and in assay [5] was inactive. For the same compound, the AC50 in assay [2] was 52 µM (active).
Turning to `O=C1C(c2[nH]c3ccc(S(=O)(=O)O)cc3c2O)=Nc2ccc(S(=O)(=O)O)cc21`, in assay [1], the compound was called inactive.
Take `NC(=O)Nc1ccc(Cl)cc1`: the compound was classed as inactive in [9], in assay [3], in assay [4], in assay [5] and in [2].
For the compound `CCN(CC)c1ccc(C(=C2C=CC(=[N+](CC)CC)C=C2)c2ccc(S(=O)(=O)O)cc2S(=O)(=O)[O-])cc1`, the call in assay [1], in assay [6], in assay [7] and in assay [2] was inactive. In addition, in [8], the AC50 was 8.03 µM (active).
On to `Clc1ccc2c(c1)C(N1CCNCC1)=Nc1ccccc1O2`, for which the compound was classed as inactive in assay [11].
As for `CC(C)(C)C(=O)c1ccccc1`, the compound was classed as inactive in assay [9], in assay [3] and in assay [4].
Regarding `CC(C)=CCCC(C)=CCCC(C)=CCO`, the result in [1] and in assay [2] was inactive.
`O=c1cc(-c2ccccc2)oc2cc(O)cc(O)c12`: the compound was called inactive in [6] and in [7]. For the same compound, in [2], the AC50 is 7.09 µM (active).
Turning to `CCCCCCCCCCCCCOS(=O)(=O)O`, the compound was classed as inactive in assay [6], in assay [7] and in assay [2]. For the same compound, in assay [12], the half-maximal activity concentration (AC50) is 2.1 µM (active).
For the compound `c1ccc(CCCc2ccccn2)cc1`, the outcome in assay [3], in assay [4], in assay [5] and in assay [2] was inactive.
Turning to `CCCCCOC(=O)CCC`, the call in assay [2] and in assay [12] was inactive.
On to `COc1ccc(O)cc1`, for which the compound was classed as inactive in assay [6], in assay [2] and in [8].
As for `OC1OC[C@@H](O)[C@H](O)[C@H]1O` (some centres undefined), in assay [2], the compound was called inactive.
On the same count and under the same terms, under `CC(C)=CCC[C@](C)(O)[C@@H]1CC=C(C)CC1` stands “inactive”; under `C=O`, “inactive”.
The same measure, in the same setting: under `CCCCCCCCCCN` stands “inactive”.
As for `CCCCC[Si](OCC)(OCC)OCC`, the compound was classed as inactive in [6], in assay [7], in assay [2] and in [12].
Consider `O=C(O)CCCCCCCC(=O)O`, for which, in assay [2], the outcome was inactive.
On the same count and under the same terms, the entry for `CCCCCC(CO)CCC` (centres undefined) is “inactive”; for `CCC(=O)/C=C/C1C(C)=CCCC1(C)C` (centres undefined) it is “inactive”.
Regarding `O=C[C@@H](O)[C@H](O)[C@H](O)CO`, the compound was classed as inactive in [6] and in assay [2].
Consider `C[Si](O[Si](C)(C)C)O[Si](C)(C)C`, for which the compound was classed as inactive in assay [6] and in assay [2].
As for `CCCC/C=C\CCCCCCCCCC=O`, in assay [2], the compound was classed as inactive.
For the compound `c1ccc2[nH]ccc2c1`, the call in assay [6], in assay [7], in assay [2] and in assay [8] was inactive.
Turning to `CC(C)(N)CO`, the result in assay [3], in assay [4], in assay [5] and in assay [2] was inactive.
On to `CCCCC(CC)COC(=O)/C=C\C(=O)OCC(CC)CCCC` (centres undefined), for which the half-maximal activity concentration (AC50) in assay [6] was 75.5 µM (active). In assay [2], the result was inactive.
Take `CCCCOCCOCCOCCOCCO`: the result in assay [3], in assay [5] and in assay [2] was inactive.
With `CCCCCCCCCCCCCCCC(=O)O`, the compound was called inactive in assay [2] and in assay [12].
Take `CCCCCCCCCCCCCC(=O)O`: the outcome in assay [3], in [4], in assay [5] and in [2] was inactive.
For `CCCOCC(C)O` (centres undefined), the compound was classed as inactive in assay [6] and in assay [7].
In the case of `Cc1ccc(S)cc1`, the compound was called inactive in assay [3], in assay [4], in assay [5] and in [2].
Turning to `CC(C)(C#N)c1cc(Cn2cncn2)cc(C(C)(C)C#N)c1`, in [2], the compound was classed as inactive.
`C=CC[N+](C)(C)CC=C`: the result in assay [2] was inactive.
Take `COc1c(Cl)c(Cl)c(Cl)c(Cl)c1Cl`: the AC50 in [2] is 41.8 µM (active).
Regarding `CC(=O)OCCOC(C)=O`, the outcome in [3], in [4], in assay [5] and in assay [2] was inactive.
For the compound `CC(C)CCCCCCCOC(=O)c1ccc(C(=O)OCCCCCCCC(C)C)c(C(=O)OCCCCCCCC(C)C)c1`, the compound was classed as inactive in assay [2].
As to `CC1(C)C(=O)N(Br)C(=O)N1Cl`, the result in assay [2] was inactive.
`O=C(Cl)c1cccc(C(=O)Cl)c1`: the result in assay [2] was inactive.
For the compound `COc1cc(C(C)(C)C)c(O)c(C(C)(C)C)c1`, the outcome in assay [12] was inactive.

A word on the AC50: it is the concentration giving half of the maximal activity seen.
